Test results reported in PubChem BioAssay (NCATS).
Records with an inconclusive call do not appear. The source made the active and inactive calls. Calls follow the shape of the dose curve; as a rule, active = well fitted curve in the direction sought with a large enough effect; inconclusive = small, poorly fitted or top-dose-only effect, or another doubt; inactive = no such curve, though single readings can be large; an effect the other way counts as inactive or inconclusive.

Tests used:
[1] = biological target: Aldehyde dehydrogenase, mitochondrial (Homo sapiens) (UniProt P05091); assay: qHTS for Inhibitors of the Aldehyde Dehydrogenase Family (ALDH2) Primary screen (AID 2061308); also: nearly all actives have a fitted effect of over 55% in size; also: potency is read from the fitted curve at half-maximal effect
[2] = biological target: Retinaldehyde dehydrogenase 3 (Homo sapiens) (UniProt P47895); assay: qHTS for Inhibitors of the Aldehyde Dehydrogenase Family (ALDH1A3) Primary screen (AID 2061315);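 also: plate controls were DMSO vehicle for no effect and reference inhibitor for full effect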
[3] = BET inhibitor-based combinations targeting novel dependencies in MECOM-rearranged (r) AML: SET-2 cell line (AID 2202231); settings: SET-2 AML cells viability, CellTiter-Glo luminescence, 48 h; viability: hits give low values, concentration not given here; also: nearly all actives have a fitted effect of over 35% in size; also: potency is read from the fitted curve at half-maximal effect;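 as to viability: plate controls were DMSO treated cells for no effect and wells without cells for full effect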
Summary of the method: (§1)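 Each compound was tested at eleven concentrations on cells seeded at 500/well. After two days' incubation, ATP-based luminescence reported viability; responses relative to DMSO and blank wells yielded AUC and cell-line-centred Z-AUC.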

[4] = BET inhibitor-based combinations targeting novel dependencies in MECOM-rearranged (r) AML: OCI-AML3 cell line (AID 2202232); settings: Potency: OCI-AML3 viability; also: nearly all actives have a fitted effect of over 35% in size; also: potency is read from the fitted curve at half-maximal effect
Summary of the method: as §1

[5] = BET inhibitor-based combinations targeting novel dependencies in MECOM-rearranged (r) AML: MV-4-11 cell line (AID 2202233); also: nearly all actives have a fitted effect of over 45% in size; also: potency is read from the fitted curve at half-maximal effect
Summary of the method: (§2)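 First, 500 cells per well were seeded; next, drugs were pinned as 11-point doses; then plates sat 48 hr in the incubator; finally CellTiter-Glo was added and luminescence read, with AUC and Z-AUC computed.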

[6] = BET inhibitor-based combinations targeting novel dependencies in MECOM-rearranged (r) AML: HNT-34 cell line (AID 2202234); also: nearly all actives have a fitted effect of over 35% in size; also: potency is read from the fitted curve at half-maximal effect
Summary of the method: as §2

[7] = BET inhibitor-based combinations targeting novel dependencies in MECOM-rearranged (r) AML: AML-191 cell line (AID 2202236; also: nearly all actives have a fitted effect of over 35% in size; also: potency is read from the fitted curve at half-maximal effect)
Summary of the method: as §1

[8] = BET inhibitor-based combinations targeting novel dependencies in MECOM-rearranged (r) AML: AML-194 cell line (AID 2202237; also: nearly all actives have a fitted effect of over 40% in size; also: potency is read from the fitted curve at half-maximal effect)
Summary of the method: as §1

[9] = BET inhibitor-based combinations targeting novel dependencies in MECOM-rearranged (r) AML: UCSD-AML1 cell line (AID 2202235); also: nearly all actives have a fitted effect of over 40% in size; also: potency is read from the fitted curve at half-maximal effect
Summary of the method: as §2

[10] = biological target: Aldehyde dehydrogenase 1A1 (Homo sapiens) (UniProt P00352); assay: qHTS for Inhibitors of the Aldehyde Dehydrogenase Family (ALDH1A1) Confirmatory screens (AID 2061316); also: potency is read from the fitted curve at half-maximal effect; nearly all actives have a fitted effect of over 65% in size

COc1ccc(OC)c(-c2nnc3ccc(-c4ccc(OC)c(O[C@@H]5CCOC5)c4)nn23)c1
active: Potency [3] 8330 nM | Potency [4] 4170 nM | Potency [5] 5250 nM | Potency [6] 1050 nM | Potency [7] 2350 nM | Potency [8] 2350 nM
inactive: Potency [1] | Potency [2]

COc1ccccc1-c1cccc(-c2c(O)c3cc(C#N)c(Cl)cc3[nH]c2=O)c1
inactive: Potency [1] | Potency [2] | viability [3] 99.8% | Potency [4] | Potency [5] | Potency [6] | Potency [9] | Potency [7] | Potency [8]

COC(=O)N[C@@H](C)CNc1nccc(-c2cn(C(C)C)nc2-c2cc(Cl)cc(NS(C)(=O)=O)c2F)n1
active: Potency [3] 2630 nM | Potency [4] 1660 nM | Potency [5] 2350 nM | Potency [6] 833 nM | Potency [9] 2630 nM | Potency [7] 1660 nM | Potency [8] 2090 nM
inactive: Potency [1] | Potency [2]

O=c1c2ccccc2nc2sc(Nc3ccc4c(c3)OCO4)nn12
inactive: Potency [1] | Potency [2]
active: Potency [10] 5040 nM

C[C@H]1[C@H](C)CC[C@]2(C(=O)O)CC[C@]3(C)C(=CC[C@@H]4[C@@]5(C)C[C@@H](O)[C@H](O)[C@@](C)(CO)[C@@H]5CC[C@]43C)[C@H]12
inactive: Potency [1] | Potency [2] | viability [3] 104% | Potency [4] | Potency [5] | Potency [6] | Potency [7] | Potency [8]

O=C1Nc2cc(Cl)ccc2Nc2cscc21
inactive: Potency [2]
active: Potency [1] 14100 nM | Potency [10] 7120 nM

O=C(CO)N1CCC(c2[nH]nc(-c3ccc(Cl)cc3)c2-c2ccncn2)CC1
inactive: Potency [1] | Potency [2] | viability [3] 101% | Potency [4] | Potency [5] | Potency [6] | Potency [9] | Potency [7] | Potency [8]

O=C(NCc1ccc(S(=O)(=O)c2cccc(C(F)(F)F)c2)cc1)c1cnc2[nH]ncc2c1
inactive: Potency [1] | Potency [2] | viability [3] 110%
active: Potency [4] 14.8 nM | Potency [5] 83.3 nM | Potency [6] 26.3 nM | Potency [9] 20.9 nM | Potency [7] 14.8 nM | Potency [8] 742 nM

CO[C@H]1C[C@@H]2CC[C@@H](C)[C@@](O)(O2)C(=O)C(=O)N2CCCC[C@H]2C(=O)O[C@H]([C@H](C)C[C@@H]2CC[C@@H](OC(=O)C(C)(CO)CO)[C@H](OC)C2)CC(=O)[C@H](C)/C=C(\C)[C@@H](O)[C@@H](OC)C(=O)[C@H](C)C[C@H](C)/C=C/C=C/C=C/1C
inactive: Potency [1] | Potency [2]
active: Potency [3] 91 nM

COc1ccc(-c2ccc3ncc4c(c3c2)n(-c2ccc(N3CCNCC3)c(C(F)(F)F)c2)c(=O)n4C)cn1
inactive: Potency [1] | Potency [2]
active: Potency [3] 332 nM | Potency [4] 235 nM | Potency [5] 105 nM | Potency [6] 118 nM | Potency [9] 52.5 nM | Potency [7] 132 nM | Potency [8] 118 nM

CN1CCN(C2CCC(n3cc(-c4ccc(Oc5ccccc5)cc4)c4c(N)ncnc43)CC2)CC1 (stereo unspecified)
inactive: Potency [1] | Potency [2]
active: Potency [3] 20900 nM | Potency [4] 13200 nM | Potency [5] 235 nM | Potency [9] 7420 nM | Potency [7] 9340 nM | Potency [8] 8330 nM

COc1cc(-c2cc(-c3ccc(N4CCNCC4)cc3)cnc2C)cc(OC)c1OC
inactive: Potency [1] | Potency [2] | viability [3] 104%
active: Potency [4] 8330 nM | Potency [5] 10500 nM

COCCNCc1ccc(-c2cc3nccc(Oc4ccc(NC(=S)NC(=O)Cc5ccc(F)cc5)cc4F)c3s2)nc1
inactive: Potency [1] | Potency [2]
active: Potency [3] 4680 nM | Potency [4] 2630 nM | Potency [5] 132 nM | Potency [9] 2950 nM

CC(C)c1c(-c2ccccc2)nc2c(C#N)c[nH]n2c1=O
inactive: Potency [1] | Potency [2] | viability [3] 118% | Potency [4] | Potency [5] | Potency [6] | Potency [9] | Potency [7] | Potency [8]

CCCNC(=O)[C@H]1O[C@@H]1C(=O)N[C@H](C(=O)N1CCC[C@H]1C(=O)OC)C(C)CC (stereo partly specified)
inactive: Potency [1] | Potency [2]
active: Potency [3] 26300 nM | Potency [4] 2090 nM | Potency [5] 8330 nM | Potency [6] 23500 nM | Potency [8] 10500 nM

Cc1cc(C)nc(NC(=S)N2CCN(c3cc(Cl)cc(Cl)n3)CC2)c1
active: Potency [10] 3570 nM
inactive: Potency [1] | Potency [2]

NC[C@@](O)(c1ccc(Cl)cc1)c1ccc(-c2cn[nH]c2)cc1
active: Potency [3] 7420 nM | Potency [4] 5250 nM | Potency [5] 4680 nM | Potency [6] 4170 nM | Potency [7] 7420 nM | Potency [8] 6610 nM
inactive: Potency [1] | Potency [2]
